# Measured values as given in PubChem BioAssay.
# Active and inactive are the calls of the source.
# What was measured:
# [1] = test system: Human papillomavirus type 1a protein E7 (residues 44-93); assay: small molecules binding HPV E7 44-93 – biochemical, small-molecule microarray, residues 44-93, 635 nm fluorescence, primary screen (AID 1108); conditions: fluorescence 635 nm, higher = more signal;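 also: E7 fragment applied at 1 µg/mL in TBST for 1 h at 4 C; score combines spot fluorescence with its signal to noise ratio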
# [2] = hepatitis C replication reporter changes, two-sided – Huh7 cells, luciferase reporter, HCV replication inhibitor project, primary screen (AID 1109); conditions: Huh7 HCV replicon luciferase reporter, 48 h; higher = more signal;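 also: huh7 hepatoma cells harbouring a luciferase neomycin HCV replicon reporter; luciferase luminescence as measure of HCV replicon replication; test concentration not given here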
# [3] = target: Left-right determination factor 2 (Homo sapiens) (UniProt O00292); assay: small molecules binding LEFTY2 protein – biochemical, small-molecule microarray, 635 nm fluorescence scan, primary screen (AID 1110); conditions: higher = more signal
# [4] = target: Calmodulin-1 (Homo sapiens) (UniProt P0DP23); assay: small molecules binding calmodulin-1 with EGTA – biochemical, small-molecule microarray, Cy5-labelled CALM1, profiling panel (AID 1111); conditions: Cy5-CALM1 binding fluorescence, higher = more signal;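 also: labelled calmodulin applied in Tris saline Tween buffer holding calcium plus EGTA and DTT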
# [5] = target: Calmodulin-1 (Homo sapiens) (UniProt P0DP23); assay: small molecules binding Ca-loaded calmodulin-1 – biochemical, small-molecule microarray, Cy5-labelled CALM1, plus calcium, artefact control for SMM control-protein annotation, profiling panel (AID 1112); conditions: Cy5-CALM1 binding fluorescence, higher = more signal;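 also: score merges spot fluorescence with signal to noise from triplicate slides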
# [6] = probe aWnt5a binding to arrayed compounds – biochemical, biotinylated probe, 635/667 nm fluorescence, primary screen (AID 1113); conditions: small-molecule microarray, higher = more signal;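 also: score merges 667 nm fluorescence intensity with signal-to-noise per printed feature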
# [7] = probe aShh binding to arrayed compounds – biochemical, biotinylated probe, 635/667 nm fluorescence, primary screen (AID 1114); conditions: small-molecule microarray, higher = more signal;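 also: probe is biotin-labelled aShh protein from a stem cell growth factor screen; measures binding of labelled protein to compounds printed on the slide; score merges feature fluorescence at 667 nm with signal-to-noise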
# [8] = probe aNog binding to arrayed compounds – biochemical, biotinylated probe, 635/667 nm fluorescence, primary screen (AID 1115); conditions: small-molecule microarray, higher = more signal;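 also: probe is biotinylated aNog protein used at 0.15 µg/mL for 1 h at 4 C; z-score combines 667 nm fluorescence of each spot with its signal to noise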
# [9] = target: Torsin-1A-interacting protein 1 (Homo sapiens) (UniProt Q5JTV8); assay: compound microarray binding of lysate hLAP1 – cell lysate, small-molecule microarray, COS7 lysate, 635/667 nm fluorescence, primary screen (AID 1116); conditions: 635 nm fluorescence, higher = more signal
# [10] = target: Alpha-bungarotoxin (Bungarus multicinctus) (UniProt P60615); assay: compounds binding labelled alpha-BTX control protein – biochemical, small-molecule microarray, Alexa647 label, 635/667 nm fluorescence, artefact control for SMM control protein annotation, profiling panel (AID 1117); conditions: alpha-BTX-A647 binding fluorescence, higher = more signal
# [11] = target: Albumin (Bos taurus) (UniProt P02769); assay: compounds binding labelled BSA control protein – biochemical, small-molecule microarray, Alexa647 label, 635/667 nm fluorescence, artefact control for SMM control protein annotation, profiling panel (AID 1118); conditions: BSA-A647 binding, fluorescence 635 nm, higher = more signal;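 also: score merges 667 nm emission intensity and signal-to-noise per printed compound spot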
# [12] = probe aXIP binding to arrayed compounds – biochemical, NeuroSMM set, 635/667 nm fluorescence, primary screen (AID 1119); conditions: small-molecule microarray, higher = more signal, called active from +8 up or from −8 down;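 also: probe is the protein aXip251-270 applied at 1 µg/mL to compound-printed slides; binding of probe to printed compounds measured as 667 nm fluorescence plus signal to noise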
# [13] = probe aNOTCH3 binding on compound microarray – biochemical, small-molecule microarray, 635/667 nm fluorescence, primary screen (AID 1120); conditions: higher = more signal;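 also: probe is a biotin-tagged antibody raised against NOTCH3 rather than NOTCH3 protein; score merges spot fluorescence near 667 nm with spot signal to noise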
# [14] = probe aNOTCH2 binding on compound microarray – biochemical, small-molecule microarray, 635/667 nm fluorescence, primary screen (AID 1121); conditions: higher = more signal;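 also: score merges feature fluorescence read at 667 nm with its signal to noise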
# [15] = target: Carbonic anhydrase 2 (Homo sapiens) (UniProt P00918); assay: compounds binding carbonic anhydrase 2 – biochemical, small-molecule microarray, Alexa647-labelled CAII, profiling panel (AID 1122); conditions: CAII-A647 binding fluorescence, higher = more signal
# [16] = COS7 lysate on small-molecule microarray, probe aHis, 635 nm (AID 1123); conditions: COS7 cell lysate, fluorescence, higher = more signal;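 also: z-score combines 667nm fluorescence intensity with signal-to-noise per printed compound spot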
# [17] = probe aLAP1 signal on lysate-treated microarray – cell lysate, small-molecule microarray, COS7 lysate, primary screen (AID 1124); conditions: probe aLAP1, fluorescence, higher = more signal;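 also: lysate comes from COS7 cells expressing LAP1 and is applied at 0.3 µg/mL; score merges spot fluorescence near 667 nm with signal-to-noise over triplicate slides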
# [18] = test system: Sam68 (KHDRBS1); assay: compounds binding KHDRBS1 protein – biochemical, small-molecule microarray, 635 nm fluorescence, primary screen (AID 1125); conditions: higher = more signal;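 also: score merges 667 nm channel intensity with signal to noise over triplicate slides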
# [19] = test system: Chordin-like protein 2 (CHRDL2); assay: compounds binding chordin-like 2 – biochemical, small-molecule microarray, 635 nm fluorescence, primary screen (AID 1126); conditions: fluorescence 635 nm, higher = more signal;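 also: printed compound slides probed with Chrdl2 protein at 4 µg/mL for 1 h at 4 C; score merges 667 nm emission intensity with signal to noise over three replicate slides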
# [20] = target: Concanavalin-A (Canavalia ensiformis) (UniProt P02866); assay: compounds binding concanavalin A lectin – biochemical, small-molecule microarray, Alexa647 label, 635 nm, artefact control for SMM control protein annotation, primary screen (AID 1127); conditions: ConA-A647 binding fluorescence, higher = more signal;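 also: z combines 667 nm emission intensity with signal-to-noise across three replicate slides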
# Concanavalin-A (Canavalia ensiformis), sequence (P02866 whole entry, looked up): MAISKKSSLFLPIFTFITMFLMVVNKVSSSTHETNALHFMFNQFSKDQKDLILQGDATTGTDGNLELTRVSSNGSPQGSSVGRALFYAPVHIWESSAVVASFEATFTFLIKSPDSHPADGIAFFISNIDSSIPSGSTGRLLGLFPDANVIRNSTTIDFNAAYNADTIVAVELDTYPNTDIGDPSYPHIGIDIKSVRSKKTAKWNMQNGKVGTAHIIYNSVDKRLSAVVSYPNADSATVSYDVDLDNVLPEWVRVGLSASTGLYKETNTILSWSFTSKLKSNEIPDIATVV
# Left-right determination factor 2 (Homo sapiens), sequence (O00292 whole entry, looked up): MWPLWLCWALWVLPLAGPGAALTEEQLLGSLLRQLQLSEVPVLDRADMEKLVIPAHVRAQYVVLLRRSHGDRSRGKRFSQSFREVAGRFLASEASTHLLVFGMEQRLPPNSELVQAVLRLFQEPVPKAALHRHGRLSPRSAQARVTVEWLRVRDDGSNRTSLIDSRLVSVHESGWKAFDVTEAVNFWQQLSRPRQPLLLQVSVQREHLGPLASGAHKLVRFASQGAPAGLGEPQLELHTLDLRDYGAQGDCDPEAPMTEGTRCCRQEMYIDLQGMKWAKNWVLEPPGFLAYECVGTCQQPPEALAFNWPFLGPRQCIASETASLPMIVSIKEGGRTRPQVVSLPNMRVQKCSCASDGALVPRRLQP
# Alpha-bungarotoxin (Bungarus multicinctus), sequence (P60615 whole entry, looked up): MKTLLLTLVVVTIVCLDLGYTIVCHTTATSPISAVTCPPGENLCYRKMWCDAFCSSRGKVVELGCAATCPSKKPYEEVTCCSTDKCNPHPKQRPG
# Albumin (Bos taurus), sequence (P02769 whole entry, looked up): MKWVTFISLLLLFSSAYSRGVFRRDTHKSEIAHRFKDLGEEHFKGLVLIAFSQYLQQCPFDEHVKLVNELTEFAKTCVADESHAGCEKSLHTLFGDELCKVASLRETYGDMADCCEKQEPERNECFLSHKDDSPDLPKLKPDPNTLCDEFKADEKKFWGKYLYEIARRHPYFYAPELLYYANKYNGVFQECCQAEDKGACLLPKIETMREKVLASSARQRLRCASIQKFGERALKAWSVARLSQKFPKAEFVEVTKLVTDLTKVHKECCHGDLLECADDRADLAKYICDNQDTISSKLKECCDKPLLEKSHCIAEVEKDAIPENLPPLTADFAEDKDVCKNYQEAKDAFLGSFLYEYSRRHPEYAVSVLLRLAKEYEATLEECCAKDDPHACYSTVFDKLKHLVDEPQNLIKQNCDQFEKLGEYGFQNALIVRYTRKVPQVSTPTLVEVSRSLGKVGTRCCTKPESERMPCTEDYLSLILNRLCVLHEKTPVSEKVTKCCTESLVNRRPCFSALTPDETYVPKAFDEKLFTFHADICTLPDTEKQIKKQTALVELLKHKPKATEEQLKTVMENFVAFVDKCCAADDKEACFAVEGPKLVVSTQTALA
# Torsin-1A-interacting protein 1 (Homo sapiens), sequence (Q5JTV8 whole entry, looked up): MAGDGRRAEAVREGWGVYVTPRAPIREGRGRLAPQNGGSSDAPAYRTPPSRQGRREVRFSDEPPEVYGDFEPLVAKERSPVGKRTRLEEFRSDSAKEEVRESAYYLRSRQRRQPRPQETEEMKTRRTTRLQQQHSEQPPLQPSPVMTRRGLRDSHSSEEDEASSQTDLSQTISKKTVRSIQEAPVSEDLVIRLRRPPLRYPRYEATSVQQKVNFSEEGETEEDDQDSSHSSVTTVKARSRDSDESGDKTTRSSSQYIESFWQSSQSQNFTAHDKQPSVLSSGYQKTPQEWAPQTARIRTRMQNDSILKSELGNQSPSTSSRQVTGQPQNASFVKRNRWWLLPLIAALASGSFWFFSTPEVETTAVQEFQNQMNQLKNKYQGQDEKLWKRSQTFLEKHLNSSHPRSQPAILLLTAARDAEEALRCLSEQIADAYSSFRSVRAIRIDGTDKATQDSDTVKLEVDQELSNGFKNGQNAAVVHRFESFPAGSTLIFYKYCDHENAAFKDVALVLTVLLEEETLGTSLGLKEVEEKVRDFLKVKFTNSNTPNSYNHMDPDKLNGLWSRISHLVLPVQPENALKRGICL
SMILES,composite z-score [1],z-score [2],composite z-score [3],composite z-score [4],composite z-score [5],composite z-score [6],composite z-score [7],composite z-score [8],composite z-score [9],composite z-score [10],composite z-score [11],composite Z-score [12],composite z-score [13],composite z-score [14],composite z-score [15],composite z-score [16],composite z-score [17],composite z-score [18],composite z-score [19],composite z-score [20]
COc1ccc(C(O)C2C=CC3C(=O)N(c4ccccc4)C(=O)C3N2Nc2ccccc2)cc1 (stereo not given),1.39,-0.454,-0.13,0.553,0.147,0.0102,-0.0243,0.36,0.272,2.13,1.01,-0.135 (inactive),0.331,-0.0501,0.781,2.89,0.326,1.17,-0.154,1.14
C=CCC(OC(C)=O)[C@@H]1[C@@H](N(Cc2cc3ccccc3o2)C(=O)c2ccc(-c3ccccc3)cc2)c2cc(OCCCO)ccc2N1C(=O)Cc1ccc(OC)cc1 (stereo not given in full),-0.401,-1.46,0.0189,-0.184,0.464,-0.0758,-0.335,-0.216,-0.195,-0.17,0.0787,0.443 (inactive),-0.0189,-0.14,-0.284,0.401,-0.237,0.0416,0.186,0.444
O=c1cccc(-c2ccc(F)cc2)o1,-0.399,-0.228,0.55,-0.236,-0.33,-0.1,0.216,0.0416,-0.184,0.241,0.445,-0.261 (inactive),0.176,-0.0527,-0.114,-0.218,0.403,0.501,0.556,0.354
CC(=O)n1cc(C(O)C2C=CC3C(=O)N(c4ccccc4)C(=O)C3N2Nc2ccc(C(C)C)cc2)c2ccccc21 (stereo not given),0.656,-0.909,-0.0688,2.53,1.38,-0.0394,0.0328,1.41,1.68,1.6,1.02,1.19 (inactive),0.328,0.08,0.433,2.87,0.503,1.29,0.0259,0.764
COCCOC(=O)N1C(=O)[C@@]2(c3ccccc31)[C@H](c1ccc(OCCO)cc1)N1[C@H](c3ccccc3)[C@H](c3ccccc3)OC(=O)[C@H]1[C@@H]2C(=O)N1CCCCCCC1,1.52,-1.56,1.83,3.21,1.79,1.61,3.26,3.73,5.85,5.03,0.915,7.84 (inactive),2.31,1.18,1.08,5.33,1.22,1.35,1.7,1.24
C=C(COC)/C(=C/C[C@H](OC(C)=O)c1cccc(OCCO)c1)c1cnc2ccccc2c1,1.4,-1.7,0.536,-0.0062,-0.892,-0.0512,-0.147,0.353,0.416,2.04,0.497,0.0575 (inactive),0.0556,-0.0817,0.917,0.109,0.267,1.24,1.35,1.05
COCCOC(=O)N1C(=O)[C@@]2(c3cc(C#CCC(C(=O)OC)C(=O)OC)ccc31)[C@H](C(=O)NC[C@H](O)c1ccccc1)[C@H]1C(=O)O[C@H](c3ccccc3)[C@H](c3ccccc3)N1[C@@H]2c1ccc(O)cc1,1.37,-0.545,0.102,1.65,0.247,-0.0194,-0.0146,-0.038,1.37,0.195,0.661,-0.0756 (inactive),-0.0014,-0.0974,0.614,1.67,0.243,0.378,-0.769,0.708
CN1C(=O)C2C=CC(C(O)c3cc(C(F)(F)F)cc(C(F)(F)F)c3)N(NC(=O)OC(C)(C)C)C2C1=O (stereo not given),1.38,-1.24,0.106,2.45,0.666,-0.0607,-0.0626,2.04,1.48,1.23,1.04,0.622 (inactive),0.465,0.0753,0.604,2.87,0.403,1.3,-1.08,1.17
COc1ccc(C(=O)Nc2cccc(CN3C(=O)[C@@]4(O[C@@H](CC(=O)N(CCO)Cc5ccccc5)[C@H]([Si](C)(C)c5ccc(OC)cc5)[C@H]4C)c4ccccc43)c2)cc1,1.18,-3.89,0.344,0.822,-0.0254,-0.187,-0.206,-0.38,1.12,0.681,0.441,0.799 (inactive),-0.122,-0.0868,0.56,1.56,0.229,1.19,0.351,0.601
[N-]=[N+]=Nc1ccccc1C[C@@]1(C(=O)O)N=C(c2ccc(OCCCO)cc2)O[C@@H]1c1ccccc1N=[N+]=[N-],1.26,-1.26,0.0656,2.45,1.12,-0.034,0.108,1.27,1.79,1.32,0.612,0.95 (inactive),0.126,0.13,0.457,2.49,1.66,1.3,-0.91,1.15
COCCCNC(=O)[C@@]1(Sc2ccc(C)cc2)CC(=O)N(C(C)C)[C@@H]1c1ccc(CO)cc1I,1.27,-3.44,-0.327,-0.0081,-0.0868,-0.096,-0.291,-0.289,0.722,0.487,-0.622,0.525 (inactive),0.0062,-0.164,0.763,1.4,0.427,0.462,-0.825,0.413
